PubChem BioAssay AID2289 (National Center for Advancing Translational Sciences (NCATS), 2010)
The campaign covered roughly 340,000 compounds. About 3,300 (0.97%) were called active. Not shown: some 9% with an inconclusive outcome. Calls follow the shape of the dose curve; as a rule, active = well fitted inhibition curve with a large enough effect; inconclusive = small, poorly fitted or top-dose-only effect, or effect the other way; inactive = flat fitted curve, though single readings scatter. This is one part of the list.

Assay: qHTS Assay for Modulators of miRNAs and/or Inhibitors of miR-21; also: nearly all actives have a fitted effect of over 55% in size
Details: HeLa miR-21-FLuc reporter, luciferase luminescence, 48 h; actives lower the signal
Excerpt: MLSCN Grant: 1 R21 NS059478-01 Assay Provider: Qihong Huang, The Wistar Institute NCGC Assay Overview: MicroRNAs (miRNAs) are endogenously encoded small (~20-25 nucleotides), nonprotein-coding RNAs that are involved in post-transcriptional repression of target messenger RNAs (mRNAs) (Le and Hannon, 2004). Estimated to be involved in the regulation of 30% of all protein-coding mRNAs (Filipowicz et al., 2008), miRNAs play a significant role in many biological processes including cellular differentiation and tissue development (Ghildiyal and Zamore, 2009).
NCGC Assay Protocol Summary: Reagents: HeLa cells stably expressing firefly luciferase (FLuc) under the control of a CMV promoter (upstream) and a miR-21 binding sequence directly downstream of the gene. These cells endogenously express miR-21. Control compounds used were compound C3 (provided by collaborator), N6-phenyladenosine (MP Biomedicals, 0215379625), and DMSO. Assay Summary: 6uL of HeLa miR-21-FLuc cells in assay buffer (DMEM, Invitrogen #21063-029; 10% FBS, HyClone #SH30071.03) were dispensed at 2000cells/well (3.3 x 10^5 cells/mL) into Greiner solid-white TC-treated 1536-well plates using a Multidrop Combi (Thermo Fisher Scientific). Plates were incubated for one hour at 37 degree Celsius, 95% humidity, 5% CO2. These assay plates were then treated with 23nL of compound or DMSO using a Kalypsys pin tool, which allows for delivery of a 24-point titration of each compound to the assay plate, with a final compound concentration ranging from approximately 40uM to 5pM. Assay plates were then incubated for 48 hours. After incubation, plates were allowed to come to RT for one hour prior to delivery of 3uL of 3X luciferase detection reagent. After a 15 minute incubation to allow for cell lysis, luciferase activity was measured using a ViewLux CCD imager (PerkinElmer), with an average exposure time of 2-12 seconds. Keywords: NIH Roadmap, MLPCN, MLSMR, qHTS, miR-21, microRNA, firefly luciferase, FLuc.
Potency is read from the fitted curve at half-maximal effect.

Potency, active:
O=C(Nc1ccc(N2CCOCC2)c(Cl)c1)C1CCCCC1 16.5 µM
Cn1cc([N+](=O)[O-])c(C(=O)Nc2ccc(-c3nc4ccccc4o3)cc2)n1 7.36 µM
COc1cccc(-n2nnc(-c3nc(-c4cccs4)no3)c2N)c1 1.04 µM
Oc1ccccc1CNc1cccc2cccnc12 18.5 µM
CC(C)(C)C(=O)Nc1ccc(-c2nc3ccc(NC(=O)C(C)(C)C)cc3[nH]2)cc1 0.414 µM
COc1ccc(OCCN2C(=O)c3cccc(N)c3C2=O)cc1 14.7 µM
CNc1nc(Nc2ccc(C)c(Cl)c2)nc(N)c1[N+](=O)[O-] 3.29 µM
Cc1cc(C)n2ncc(C(=O)NCCc3ccccc3)c2n1 18.5 µM
Cc1ccccc1CSc1ccc(-c2ccc3c(c2)OCO3)nn1 14.7 µM
COc1ccc(Nc2nc(N)nc(CSc3nnc(C)s3)n2)cc1 18.5 µM
O=c1c2ccccc2nnn1COc1cccc2ccccc12 14.7 µM
COc1cc(N2Cc3ccccc3C2)ccc1C=O 5.21 µM
O=C(CSc1ncnc2ccccc12)c1ccc2c(c1)OCCO2 2.07 µM
CCc1ccc2[nH]c(C(=O)Nc3ccc(Br)c(C)n3)cc2c1 1.65 µM
C/C(=N\Nc1cccc(C(=O)O)c1)c1ccc(Cl)s1 6.56 µM
O=C(/C=C\c1ccc(-c2cccc([N+](=O)[O-])c2)o1)N1CCOCC1 9.27 µM
Cc1cc(C)c(C#N)c(SCc2nnc(-c3ccccc3[N+](=O)[O-])o2)n1 3.69 µM
CC(=O)OCC(=O)Nc1ccc(N=Nc2ccccc2)cc1 1.31 µM
Cc1cc(C(=O)Nc2nc3ccc(Cl)cc3s2)nn1C 0.927 µM
O=C1/C(=C\c2ccc(O)c(O)c2)N=C2CCCCCN12 14.7 µM
Cc1ccc2scc(N3CCCCC3C)c(=O)c2c1 (stereo not given) 14.7 µM
CCOc1ccc2nc(C(=O)N3CCCC(C)C3)sc2c1 (stereo not given) 3.29 µM
C(=C\c1ccco1)/c1ccc2ccccc2n1 0.656 µM
CCOc1ccc(NC(=O)c2ccccc2SC)cc1 7.36 µM
Cc1cccc(NC(=O)C2Cc3ccccc3O/C2=N\O)c1 (stereo not given) 14.7 µM
Clc1ccccc1SCc1nc2ccccc2[nH]1 7.36 µM
Cc1ccc(NC(=O)COc2ccc(Br)cc2C)cc1 9.27 µM
N#Cc1ccccc1OCC(=O)NC(=O)NCc1ccco1 6.56 µM
Cc1ccc(N2C(=O)c3ccccc3NC2(C(=O)O)c2ccccc2)cc1Cl (stereo not given) 2.93 µM
COCCNC(=O)c1ccc2c(Cl)c3c(nc2c1)CCC3 5.85 µM
CC(=O)c1sc(NC(=O)c2ccccc2F)nc1-c1ccccc1 3.29 µM
CCc1ccc(-n2nnc(-c3nc(-c4ccccc4)no3)c2C)cc1 1.17 µM
CCS(=O)(=O)c1ccc2oc(Nc3ccccc3Cl)nc2c1 1.85 µM
COC(=O)c1cc2c(s1)-c1ccc(OC)cc1CC2 6.56 µM
Cc1ccc2c(CNCc3ccco3)cc(=O)oc2c1 9.27 µM
COC(=O)c1sc(-c2ccc(Cl)cc2)cc1N 4.14 µM
c1ccc(-c2nnc(-c3ccccc3)nn2)cc1 2.07 µM
CCCc1nnc(NC(=O)Nc2ccccc2OC)s1 16.5 µM
CCOCCCNC(=O)c1cccc(OC2CCN(S(C)(=O)=O)CC2)c1 5.85 µM
Cn1c(C(=O)NC2CCCCC2)cc2sccc21 6.56 µM
Fc1ccccc1Nc1nc2ccccc2o1 0.521 µM
COc1cc(/C=C/c2ccc(O)cc2)cc(OC)c1 2.93 µM
CCn1c(C)cc(/C=C2/SC(=O)N(C(C)C(=O)OC)C2=O)c1C (stereo not given) 2.07 µM
Cc1cccc(C)c1NC(=O)/C(C#N)=C/c1ccc(-c2ccc(C(=O)O)cc2)o1 2.07 µM
Cc1ccc(-c2cc(NC(=O)c3ccccc3Cl)on2)cc1 2.61 µM
C=CCN=c1scc(C)n1/N=C/c1ccc(O)c(O)c1 11.7 µM
COc1ccc(NC(=O)c2noc3c2CCCC3)cc1Cl 0.369 µM
C=CCn1c(NCc2ccc3c(c2)OCO3)nc2ccccc21 9.27 µM
COc1cccc2cc(-c3nnc(Nc4c(F)cccc4F)s3)c(=O)oc12 1.04 µM
CN(C)S(=O)(=O)c1cccc(NC(=O)COC(=O)c2cc3ccccc3oc2=O)c1 6.56 µM
CN(C)/C=C/C(=O)c1cnc(-c2cccc(Cl)c2)s1 18.5 µM
Brc1c(CSc2nnc(-c3ccco3)o2)nc2ccccn12 11.7 µM
Cc1ccccc1Nc1c(-c2ccc(N3CCOCC3)cc2)nc2cnccn12 4.65 µM
CCc1cc(C(=O)NNC(=S)Nc2ccccc2C)cs1 2.07 µM
COc1ccc(CNC(=O)CSCc2ccccc2Cl)cc1 13.1 µM
O=C(NC12CC3CC(CC(C3)C1)C2)c1ccc(-c2cccc(Cl)c2)o1 1.47 µM
Oc1ccc(NC(=S)N=Nc2c(O)[nH]c3ccccc23)cc1 11.7 µM
O=C(Nc1nc2ccc(F)cc2s1)c1ccccn1 0.104 µM
O=C(Nc1cccc2ccccc12)c1ccccc1 6.56 µM
O=C(O)c1ccc(/C=N/Nc2cccc(C(F)(F)F)c2)cc1 7.36 µM
C/C(=N\NC(=O)COc1ccccc1F)c1cc2ccccc2o1 8.26 µM
O=C(Nc1ccccc1)c1cc(-c2ccccc2Cl)no1 7.36 µM
Cc1ccc2nc(NC(=S)NC(=O)c3ccco3)sc2c1 0.736 µM
Clc1ccc(OCc2cn3cccnc3n2)c2ncccc12 14.7 µM
COC(=O)c1ccc(COn2nnc3ccccc32)cc1 1.31 µM
CCOc1ccc(-c2cn(-c3ccc(OC)cc3)c(SC)n2)cc1 2.93 µM
CC(C)c1ccc(NC(=S)NN2CCOCC2)cc1 16.5 µM
O=C(COc1ccccc1)N1CCc2ccccc21 4.65 µM
CCOC(=O)C1CCCN(c2ncnc3c2oc2ccccc23)C1 (stereo not given) 16.5 µM
Cc1ccc(/C=N/NC(=O)c2cccs2)cc1[N+](=O)[O-] 4.14 µM
Cc1oncc1C(=O)Nc1ccc2ccccc2c1 7.36 µM
CCc1ccc2oc(-c3cc(N=Cc4cccc(OC)c4O)ccc3O)nc2c1 0.656 µM
Cc1ccc(-c2nc3ccccn3c2Nc2ccc3c(c2)OCCO3)s1 1.85 µM
COc1cc(O)sc1C=Nc1ccc(Cl)cc1 7.36 µM
Cc1cccc(C(=O)Nc2sc3c(c2C#N)CCCCC3)c1 0.261 µM
CCOc1cc(-c2nc3ccccc3s2)ccc1O 9.27 µM
O=C(NC(=S)Nc1ccc(Cl)cc1)c1ccccc1 4.65 µM
CCn1c(/C=C/c2c[nH]c3ccccc23)nc2ccccc2c1=O 0.414 µM
COc1ccccc1-c1cc(C(=O)N2CCCC2)no1 1.85 µM
C=CCN1N=C(/C=C/c2ccc(OC)cc2)CCC1=O 14.7 µM
CCOc1ccc(-c2cn3nc(CC(C)C)sc3n2)cc1 2.93 µM
Cc1cc(C(=O)CSc2ccc(F)cc2)cc(C)c1O 9.27 µM
O=C(NC1CCCC1)c1cc(-c2ccc(F)cc2)on1 1.85 µM
Cc1cccc(NC(=O)CCCc2ccccc2)c1 7.36 µM
Cc1cccc(OCCn2nnc3sc4c(c3c2=O)CCCC4)c1 18.5 µM
Cc1ccc2nc(-c3ccc(NC(=O)CN(C)S(=O)(=O)c4ccccc4)cc3)sc2c1 0.369 µM
Cc1ccccc1-c1nnc(CN2CCC(C)CC2)o1 14.7 µM
Cc1nc2c(-c3ccccc3)c(C)nn2c(N)c1-c1ccccc1 1.85 µM
CCC(=O)Nc1ccc(-c2ccc(N3CCCCC3)nn2)cc1 4.14 µM
COc1ccccc1NC(CC(=O)c1ccccc1)C(=O)OCC(=O)c1ccc(C)cc1 (stereo not given) 1.47 µM
COc1cc(/C(C)=N/NC(=O)CSc2nncn2C)ccc1OCc1ccccc1Cl 10.4 µM
Clc1ccc(-c2nnc(N3CCOCC3)o2)cc1 18.5 µM
Cc1ccccc1Cn1nnc(-c2ccc3c(c2)OCO3)n1 16.5 µM
COc1ccc(N/C=C\C(=O)c2ccc(C)cc2)cc1OC 14.7 µM
CC1CCN(C(=O)CSc2nc3ccccc3[nH]2)CC1 2.93 µM
CN1CCc2c(sc3c2C(=O)NC(c2ccc(OC(=O)c4ccccc4)cc2)N3)C1 (stereo not given) 9.27 µM
O=C(Nc1nc2c(F)cc(F)cc2s1)c1ccc2c(c1)OCCO2 0.0826 µM
CCN1CCC2(CC1)Oc1c(OC)cccc1C1CC(c3cccnc3)=NN12 (stereo not given) 11.7 µM
C/C(=N\NC(=O)c1cccc(N/N=C(\C)c2ccco2)c1)c1ccco1 6.56 µM
COc1ccccc1NC(=O)Nc1nc2ccc(S(N)(=O)=O)cc2s1 4.14 µM
CC(=O)c1sc2nc(-c3ccco3)ccc2c1N 14.7 µM
O=C(N/N=C/c1cccs1)c1c[nH]c2ccccc12 7.36 µM
CC(=O)N=C(N)Sc1nc2ccccc2[nH]1 2.33 µM
COc1ccccc1NC(=O)c1csc2c1CCC(C)C2 (stereo not given) 5.85 µM
O=C(CNC(=O)c1ccccc1F)c1ccc(Br)cc1 1.47 µM
Cn1ncc2c(Nc3ccc4ccccc4c3)ncnc21 4.65 µM
CCc1ccc(OCC(=O)O/N=C(\N)c2ccncc2)c(Br)c1 4.65 µM
O=C(c1ccc(-c2ccc([N+](=O)[O-])cc2Cl)o1)N1CCOCC1 10.4 µM
Cc1ccc(-c2cc3nc(C)cc(C)n3n2)cc1 3.69 µM
CC(=O)N1CCC(=NNC(=O)c2cccs2)CC1 3.69 µM
